From PubChem BioAssay come the findings set out here.

Calls of active or inactive are those of the source.

In one assay the target is Albumin (Bos taurus) (UniProt P02769). In words: compounds binding labelled BSA control protein – biochemical, small-molecule microarray, Alexa647 label, 635/667 nm fluorescence, artefact control for SMM control protein annotation, profiling panel (AID 1118).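 Note: score merges 667 nm emission intensity and signal-to-noise per printed compound spot.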 As to conditions: BSA-A647 binding, fluorescence 635 nm, higher = more signal.
Assay [1] is described as follows: probe aXIP binding to arrayed compounds – biochemical, NeuroSMM set, 635/667 nm fluorescence, primary screen (AID 1119).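 Note: probe is the protein aXip251-270 applied at 1 µg/mL to compound-printed slides; binding of probe to printed compounds measured as 667 nm fluorescence plus signal to noise.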 As to conditions: small-molecule microarray, higher = more signal, called active from +8 up or from −8 down.
A short description of assay [2]: probe aNOTCH3 binding on compound microarray – biochemical, small-molecule microarray, 635/667 nm fluorescence, primary screen (AID 1120).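 Note: probe is a biotin-tagged antibody raised against NOTCH3 rather than NOTCH3 protein; score merges spot fluorescence near 667 nm with spot signal to noise.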 As to conditions: higher = more signal.
Assay [3] is described as follows: probe aNOTCH2 binding on compound microarray – biochemical, small-molecule microarray, 635/667 nm fluorescence, primary screen (AID 1121).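 Note: score merges feature fluorescence read at 667 nm with its signal to noise.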 As to conditions: higher = more signal.
For assay [4], the target named is Carbonic anhydrase 2 (Homo sapiens) (UniProt P00918). The assay can be described thus: compounds binding carbonic anhydrase 2 – biochemical, small-molecule microarray, Alexa647-labelled CAII, profiling panel (AID 1122). As to conditions: CAII-A647 binding fluorescence, higher = more signal.
The nature of assay [5]: COS7 lysate on small-molecule microarray, probe aHis, 635 nm (AID 1123).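 Note: z-score combines 667nm fluorescence intensity with signal-to-noise per printed compound spot.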 The conditions noted are these: COS7 cell lysate, fluorescence, higher = more signal.
A short description of assay [6]: probe aLAP1 signal on lysate-treated microarray – cell lysate, small-molecule microarray, COS7 lysate, primary screen (AID 1124).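 Note: lysate comes from COS7 cells expressing LAP1 and is applied at 0.3 µg/mL; score merges spot fluorescence near 667 nm with signal-to-noise over triplicate slides.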 As to conditions: probe aLAP1, fluorescence, higher = more signal.
A further assay has as its system Sam68 (KHDRBS1). The assay can be described thus: compounds binding KHDRBS1 protein – biochemical, small-molecule microarray, 635 nm fluorescence, primary screen (AID 1125).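 Note: score merges 667 nm channel intensity with signal to noise over triplicate slides.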 The conditions noted are these: higher = more signal.
In assay [7] the test system is Chordin-like protein 2 (CHRDL2). In words: compounds binding chordin-like 2 – biochemical, small-molecule microarray, 635 nm fluorescence, primary screen (AID 1126).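 Note: printed compound slides probed with Chrdl2 protein at 4 µg/mL for 1 h at 4 C; score merges 667 nm emission intensity with signal to noise over three replicate slides.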 As to conditions: fluorescence 635 nm, higher = more signal.
In assay [8] the target is Concanavalin-A (Canavalia ensiformis) (UniProt P02866). The assay can be described thus: compounds binding concanavalin A lectin – biochemical, small-molecule microarray, Alexa647 label, 635 nm, artefact control for SMM control protein annotation, primary screen (AID 1127).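 Note: z combines 667 nm emission intensity with signal-to-noise across three replicate slides.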 As to conditions: ConA-A647 binding fluorescence, higher = more signal.
Assay [9] in a line: compounds binding Alexa647 anti-His antibody – biochemical, small-molecule microarray, 635 nm fluorescence, artefact control for SMM control protein annotation, primary screen (AID 1128).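 Note: score merges feature fluorescence with signal-to-noise for each printed compound spot.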 As to conditions: higher = more signal.
In assay [10] the test system is Human papillomavirus type 1a E7 protein (residues 1-88). In words: HPV1a E7 small-molecule binders, primary screen, biochemical, small-molecule microarray, residues 1-88, 635 nm (AID 1129). As to conditions: small-molecule microarray binding, fluorescence 635 nm; higher = more signal.
Assay [11] concerns the target Focal adhesion kinase 1 (Homo sapiens) (UniProt Q05397). In words: PTK2 protein binding on printed compound slides – biochemical, small-molecule microarray, 635/667 nm fluorescence, BSA, DTT, primary screen (AID 1130).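 Note: composite of spot emission at 667 nm and signal to noise over triplicate slides.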 The conditions noted are these: 635 nm fluorescence, higher = more signal.
The test system of assay [12] is Fibrinogen (Alexa647-labelled). In words: Alexa647-fibrinogen binding to printed small molecules – biochemical, small-molecule microarray, 635/667 nm fluorescence, artefact control for SMM control-protein annotation, profiling panel (AID 1131).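 Note: z-score merges 667 nm fluorescence with per-spot signal-to-noise over triplicate slides.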 As to conditions: fibrinogen-A647 binding fluorescence, higher = more signal.
The target of assay [13] is Follistatin (Homo sapiens) (UniProt P19883). In words: FST protein binding to printed compounds – biochemical, small-molecule microarray, 635/667 nm fluorescence, primary screen (AID 1132). As to conditions: 635 nm fluorescence, higher = more signal.
The target in assay [14] is Fibroblast growth factor 2 (Homo sapiens) (UniProt P09038). In words: basic fibroblast growth factor binding to printed compounds – biochemical, small-molecule microarray, 635/667 nm fluorescence, primary screen (AID 1133). The conditions noted are these: FGF2, fluorescence 635/667, higher = more signal.
Assay [15] can be described thus: JC-1 mitochondrial potential readout, lung cancer cells – cell-based, A549, JC-1 fluorescence, basal, 24 h, 100 nL, profiling panel (AID 1138).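 Note: A549 lung adenocarcinoma cells under basal conditions with no added stimulus; test concentration not given here.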 As to conditions: higher = more signal.
In the next assay the test system is Lefty1. The assay can be described thus: Lefty1 protein binding to printed compounds – biochemical, small-molecule microarray, 635/667 nm fluorescence, primary screen (AID 1139). The conditions noted are these: fluorescence 635/667, higher = more signal.
Assay [16] deals with wheat germ agglutinin (Triticum aestivum), Alexa647-labelled. In words: Alexa647-WGA lectin binding to printed small molecules – biochemical, small-molecule microarray, 635/667 nm fluorescence, artefact control for SMM control-protein annotation, profiling panel (AID 1140).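 Note: score merges 667 nm feature emission with signal to noise over triplicate slides.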 As to conditions: WGA-A647 binding, 635 nm fluorescence, higher = more signal.
Assay [17] concerns the target Luciferin 4-monooxygenase (Photinus pyralis) (UniProt P08659). In words: inhibition of purified Photinus pyralis luciferase – biochemical, luminescence, purified enzyme, 2006 set, primary screen (AID 1141).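 Note: cell-free assay with purified firefly luciferase at 100 ng per well in PBS; test concentration not given here.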 As to conditions: purified firefly luciferase, SteadyGlo luminescence, 30 min; higher = more signal, called active from +8 up or from −8 down.

Concanavalin-A (Canavalia ensiformis), sequence (P02866 whole entry, looked up): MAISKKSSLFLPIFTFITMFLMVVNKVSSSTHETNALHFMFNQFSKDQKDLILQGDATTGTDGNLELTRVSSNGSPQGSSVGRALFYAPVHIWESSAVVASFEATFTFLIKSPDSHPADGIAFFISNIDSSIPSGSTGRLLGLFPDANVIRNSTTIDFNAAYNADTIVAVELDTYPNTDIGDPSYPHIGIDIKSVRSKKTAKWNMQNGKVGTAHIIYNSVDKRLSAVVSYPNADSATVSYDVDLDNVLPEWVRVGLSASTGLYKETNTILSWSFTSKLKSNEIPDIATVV
Focal adhesion kinase 1 (Homo sapiens), sequence (Q05397 whole entry, looked up): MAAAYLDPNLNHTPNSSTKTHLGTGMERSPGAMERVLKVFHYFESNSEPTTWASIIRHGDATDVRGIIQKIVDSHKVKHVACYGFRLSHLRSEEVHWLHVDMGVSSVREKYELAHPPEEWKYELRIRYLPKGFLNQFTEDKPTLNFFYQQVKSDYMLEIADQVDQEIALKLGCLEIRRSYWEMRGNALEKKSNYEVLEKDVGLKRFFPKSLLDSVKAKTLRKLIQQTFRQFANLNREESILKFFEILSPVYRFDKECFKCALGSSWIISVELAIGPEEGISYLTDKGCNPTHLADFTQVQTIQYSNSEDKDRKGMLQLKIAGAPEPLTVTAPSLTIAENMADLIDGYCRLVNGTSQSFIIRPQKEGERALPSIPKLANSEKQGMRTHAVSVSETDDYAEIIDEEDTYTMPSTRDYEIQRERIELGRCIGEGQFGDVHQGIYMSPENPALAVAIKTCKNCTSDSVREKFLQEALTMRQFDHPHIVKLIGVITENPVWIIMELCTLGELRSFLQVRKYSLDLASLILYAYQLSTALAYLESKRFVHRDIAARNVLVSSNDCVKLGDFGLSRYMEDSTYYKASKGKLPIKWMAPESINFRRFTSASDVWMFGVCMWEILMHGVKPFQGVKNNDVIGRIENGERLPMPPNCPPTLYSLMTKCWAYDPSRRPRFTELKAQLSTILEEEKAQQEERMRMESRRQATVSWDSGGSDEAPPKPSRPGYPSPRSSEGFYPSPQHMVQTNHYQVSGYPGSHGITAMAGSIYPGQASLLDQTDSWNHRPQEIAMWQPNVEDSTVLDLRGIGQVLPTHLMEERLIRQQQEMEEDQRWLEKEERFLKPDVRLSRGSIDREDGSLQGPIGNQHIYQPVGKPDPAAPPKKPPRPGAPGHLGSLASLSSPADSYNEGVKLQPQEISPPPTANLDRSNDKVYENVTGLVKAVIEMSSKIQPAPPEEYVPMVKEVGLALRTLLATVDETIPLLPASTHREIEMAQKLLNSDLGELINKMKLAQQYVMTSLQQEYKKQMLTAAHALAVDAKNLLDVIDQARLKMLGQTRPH
Luciferin 4-monooxygenase (Photinus pyralis), sequence (P08659 whole entry, looked up): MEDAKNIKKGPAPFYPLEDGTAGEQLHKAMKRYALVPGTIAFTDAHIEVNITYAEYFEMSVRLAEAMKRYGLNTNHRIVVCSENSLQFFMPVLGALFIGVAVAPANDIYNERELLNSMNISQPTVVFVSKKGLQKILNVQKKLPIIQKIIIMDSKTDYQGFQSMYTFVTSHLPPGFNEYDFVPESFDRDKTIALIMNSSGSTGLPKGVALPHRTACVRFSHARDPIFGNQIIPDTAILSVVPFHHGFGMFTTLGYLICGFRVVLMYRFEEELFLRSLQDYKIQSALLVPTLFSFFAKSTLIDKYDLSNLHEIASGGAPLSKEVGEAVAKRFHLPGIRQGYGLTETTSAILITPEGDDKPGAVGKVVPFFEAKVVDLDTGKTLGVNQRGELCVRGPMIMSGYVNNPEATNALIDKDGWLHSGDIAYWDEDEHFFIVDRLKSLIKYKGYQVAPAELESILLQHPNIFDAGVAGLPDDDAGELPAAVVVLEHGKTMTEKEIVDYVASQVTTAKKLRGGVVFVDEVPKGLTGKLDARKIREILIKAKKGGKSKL
Follistatin (Homo sapiens), sequence (P19883 whole entry, looked up): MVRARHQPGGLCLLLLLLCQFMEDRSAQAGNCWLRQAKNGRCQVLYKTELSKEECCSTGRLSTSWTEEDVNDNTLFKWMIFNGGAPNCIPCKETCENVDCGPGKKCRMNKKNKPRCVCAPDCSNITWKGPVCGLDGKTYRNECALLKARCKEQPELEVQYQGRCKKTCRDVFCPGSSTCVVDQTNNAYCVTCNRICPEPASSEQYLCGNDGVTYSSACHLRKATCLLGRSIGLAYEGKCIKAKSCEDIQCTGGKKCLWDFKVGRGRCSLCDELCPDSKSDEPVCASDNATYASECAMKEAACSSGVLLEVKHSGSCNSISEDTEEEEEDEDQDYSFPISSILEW
Albumin (Bos taurus), sequence (P02769 whole entry, looked up): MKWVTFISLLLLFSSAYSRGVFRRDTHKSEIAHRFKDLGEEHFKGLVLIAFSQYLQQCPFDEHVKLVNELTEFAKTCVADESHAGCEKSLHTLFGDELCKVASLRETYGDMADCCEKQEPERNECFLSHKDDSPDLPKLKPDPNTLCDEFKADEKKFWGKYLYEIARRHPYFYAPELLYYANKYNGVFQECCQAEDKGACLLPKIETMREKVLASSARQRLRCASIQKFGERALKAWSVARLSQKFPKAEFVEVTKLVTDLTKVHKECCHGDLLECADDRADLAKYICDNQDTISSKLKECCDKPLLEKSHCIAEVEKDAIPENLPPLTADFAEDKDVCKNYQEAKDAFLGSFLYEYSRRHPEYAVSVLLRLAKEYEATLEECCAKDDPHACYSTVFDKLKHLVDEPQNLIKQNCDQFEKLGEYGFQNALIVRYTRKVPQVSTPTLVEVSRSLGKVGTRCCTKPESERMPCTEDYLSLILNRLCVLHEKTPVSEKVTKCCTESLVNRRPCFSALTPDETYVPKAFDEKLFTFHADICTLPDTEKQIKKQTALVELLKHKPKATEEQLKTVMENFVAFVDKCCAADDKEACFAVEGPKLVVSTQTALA
Fibroblast growth factor 2 (Homo sapiens), sequence (P09038 whole entry, looked up): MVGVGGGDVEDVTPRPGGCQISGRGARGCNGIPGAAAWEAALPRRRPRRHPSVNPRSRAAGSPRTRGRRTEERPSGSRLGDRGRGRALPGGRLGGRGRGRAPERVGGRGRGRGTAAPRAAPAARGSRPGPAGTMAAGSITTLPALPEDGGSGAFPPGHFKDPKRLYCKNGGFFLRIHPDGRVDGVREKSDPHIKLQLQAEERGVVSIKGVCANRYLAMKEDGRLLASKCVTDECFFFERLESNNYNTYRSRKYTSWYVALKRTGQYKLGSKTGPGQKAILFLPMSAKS

Regarding `O=[N+]([O-])c1ccc(C[n+]2ccc3ccc(O)cc3c2)o1`, the composite z-score in the assay with Albumin (Bos taurus) was 0.895; in assay [2], 0.0736; in assay [3], -0.0746; in assay [4], 0.64; in [5], 0.466; in assay [6], 0.98. The composite z-score with Sam68 (KHDRBS1) came to 0.534; in assay [7] it was 0.0197; in assay [8] it was 1.11; in [9] it was 0.0131; in assay [10], 0.275; in [11], 0.326. In addition, the composite z-score in assay [12] turned out to be 0.596; in assay [13] it was 1.04; in assay [14], 0.227; in the assay on Lefty1 it was 0.392; in [16], 1.12. In [1], the composite Z-score is 0.14 (inactive). Also, the z-score was 1.25 in assay [15] and -2 (inactive) in assay [17].

Take `O=C1OCCC/C=C\[C@H]2OC34C=CCN(CCN5CCOCC5)C(=O)[C@H]3N(CCCCCO)C(=O)[C@@H]4C12` (stereo not given in full): the composite z-score with Albumin (Bos taurus) is -1.22; in assay [2], -0.246; in [3] it was -0.162; in [4] it was 0.816; in assay [5] it was -0.687; in assay [6], -0.401. Besides, the composite z-score is -0.369 in the assay with Sam68 (KHDRBS1); -1.15 in assay [7]; -0.167 in assay [8]; -0.265 in [9]; -2.02 in [10]; -1.29 in [11]. Also, the composite z-score in assay [12] was -1.25; in [13], -0.267; in assay [14], -0.821; with Lefty1 it was -0.84; in assay [16] it was -0.858. In addition, the composite Z-score in [1] was 1.39 (inactive). Besides, the z-score is -0.203 in assay [15] and 0.32 (inactive) in assay [17].

Regarding `COC(=O)Cn1c(C(=O)N2CCCC2)cc2c1C[C@H]1CN(C(=O)c3ccccc3)[C@@](Cc3ccccc3)(C(=O)OC)[C@@H]21`, the composite z-score with Albumin (Bos taurus) is 1.06; in [2] it was -0.0647; in assay [3], 0.0292; in [4], 0.752; in assay [5], 1.99; in assay [6] it was -0.263. In addition, the composite z-score is 0.185 in the assay on Sam68 (KHDRBS1); -1.13 in assay [7]; 0.831 in assay [8]; 1.64 in [9]; 0.684 in assay [10]; 0.714 in [11]. Moreover, the composite z-score in assay [12] was 1.01; in assay [13], 0.0488; in assay [14], -0.684; with Lefty1, 0.142; in [16] it was 1.43. In assay [1], the composite Z-score was 0.0529 (inactive). The values for the z-score in assay [15] and in assay [17] were 0.367 and 0.659 (inactive), respectively.

Regarding `CCOC(=O)C[C@H]1[C@H](OC(=O)c2ccccc2-c2ccccc2)[C@@H](NC(=O)c2ccc(-c3ccccc3)cc2)c2cc(OCCCO)ccc2N1C(=O)Cc1ccc(OC)cc1`, the composite z-score in the assay with Albumin (Bos taurus) was 0.0867; in [2], 0.0193; in assay [3], -0.0759; in assay [4], -0.0176; in assay [5], 0.416; in [6], -0.0563. Further, the composite z-score is 0.406 with Sam68 (KHDRBS1); 0.335 in [7]; 0.398 in assay [8]; -0.293 in [9]; -0.301 in [10]; 0.371 in assay [11]. The composite z-score in assay [12] was 0.411; in assay [13] it was 0.362; in [14], 0.487; in the assay with Lefty1, 0.566; in assay [16] it was -0.12. For the same compound, in [1], the composite Z-score is 0.0368 (inactive). The z-score was 0.78 in assay [15] and 0.393 (inactive) in assay [17].

Consider `COCCOC(=O)N1C(=O)[C@@]2(c3cc(C#CC4=CCCCC4)ccc31)[C@H](C(=O)NC[C@H](O)c1ccccc1)[C@H]1C(=O)O[C@H](c3ccccc3)[C@H](c3ccccc3)N1[C@@H]2c1ccc(OCCO)cc1`, for which the composite z-score is 0.723 in the assay with Albumin (Bos taurus); 0.0739 in assay [2]; -0.0986 in assay [3]; 0.224 in assay [4]; 1.9 in assay [5]; -0.0647 in assay [6]. Also, the composite z-score amounted to 1.3 with Sam68 (KHDRBS1); 0.629 in assay [7]; 1.12 in assay [8]; 0.577 in assay [9]; 1.2 in [10]; 0.221 in assay [11]. The composite z-score in assay [12] stood at 0.955; in assay [13], 1.35; in assay [14] it was 1.22; with Lefty1 it was 1.08; in assay [16], 0.971. In addition, the composite Z-score in [1] was -0.0384 (inactive). Besides, the z-score is -1.73 in assay [15] and -0.526 (inactive) in assay [17].
